Five compounds from PubChem BioAssay can be followed below.

The subject of test [1] is Human papillomavirus type 1a protein E7 (residues 44-93). Put plainly: small molecules binding HPV E7 44-93 – biochemical, small-molecule microarray, residues 44-93, 635 nm fluorescence, primary screen (AID 1108).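 Further: E7 fragment applied at 1 µg/mL in TBST for 1 h at 4 C; score combines spot fluorescence with its signal to noise ratio.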 To be noted: fluorescence 635 nm, higher = more signal.
A short description of test [2]: hepatitis C replication reporter changes, two-sided – Huh7 cells, luciferase reporter, HCV replication inhibitor project, primary screen (AID 1109).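 Further: huh7 hepatoma cells harbouring a luciferase neomycin HCV replicon reporter; luciferase luminescence as measure of HCV replicon replication; test concentration not given here.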 To be noted: Huh7 HCV replicon luciferase reporter, 48 h; higher = more signal. Background: In a reporter assay the amount or activity of a reporter protein is the signal.
Test [3] deals with Left-right determination factor 2 (Homo sapiens) (UniProt O00292). The experiment in a line: small molecules binding LEFTY2 protein – biochemical, small-molecule microarray, 635 nm fluorescence scan, primary screen (AID 1110). As to conditions: higher = more signal.
Chain of Left-right determination factor 2 (Homo sapiens) (O00292 whole entry, looked up): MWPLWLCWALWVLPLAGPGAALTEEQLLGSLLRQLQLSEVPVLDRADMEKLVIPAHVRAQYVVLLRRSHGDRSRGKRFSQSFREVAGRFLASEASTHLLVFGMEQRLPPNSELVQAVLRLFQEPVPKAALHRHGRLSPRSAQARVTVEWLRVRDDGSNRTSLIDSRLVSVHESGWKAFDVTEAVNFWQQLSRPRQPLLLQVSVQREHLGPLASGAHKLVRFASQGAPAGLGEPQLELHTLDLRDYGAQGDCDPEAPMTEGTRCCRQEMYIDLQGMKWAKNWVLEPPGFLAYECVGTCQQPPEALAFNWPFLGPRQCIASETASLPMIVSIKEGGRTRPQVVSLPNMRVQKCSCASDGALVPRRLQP
In test [4] the target is Calmodulin-1 (Homo sapiens) (UniProt P0DP23). The experiment in a line: small molecules binding calmodulin-1 with EGTA – biochemical, small-molecule microarray, Cy5-labelled CALM1, profiling panel (AID 1111).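 Further: labelled calmodulin applied in Tris saline Tween buffer holding calcium plus EGTA and DTT.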 To be noted: Cy5-CALM1 binding fluorescence, higher = more signal.
For test [5] the target is unchanged. Put plainly: small molecules binding Ca-loaded calmodulin-1 – biochemical, small-molecule microarray, Cy5-labelled CALM1, plus calcium, artefact control for SMM control-protein annotation, profiling panel (AID 1112).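 Further: score merges spot fluorescence with signal to noise from triplicate slides.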 To be noted: Cy5-CALM1 binding fluorescence, higher = more signal.
Test [6] in a line: probe aWnt5a binding to arrayed compounds – biochemical, biotinylated probe, 635/667 nm fluorescence, primary screen (AID 1113).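 Further: score merges 667 nm fluorescence intensity with signal-to-noise per printed feature.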 As to conditions: small-molecule microarray, higher = more signal.
Test [7] in a line: probe aShh binding to arrayed compounds – biochemical, biotinylated probe, 635/667 nm fluorescence, primary screen (AID 1114).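 Further: probe is biotin-labelled aShh protein from a stem cell growth factor screen; measures binding of labelled protein to compounds printed on the slide; score merges feature fluorescence at 667 nm with signal-to-noise.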 As to conditions: small-molecule microarray, higher = more signal.
A short description of test [8]: probe aNog binding to arrayed compounds – biochemical, biotinylated probe, 635/667 nm fluorescence, primary screen (AID 1115).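 Further: probe is biotinylated aNog protein used at 0.15 µg/mL for 1 h at 4 C; z-score combines 667 nm fluorescence of each spot with its signal to noise.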 As to conditions: small-molecule microarray, higher = more signal.
The target of test [9] is Torsin-1A-interacting protein 1 (Homo sapiens) (UniProt Q5JTV8). Put plainly: compound microarray binding of lysate hLAP1 – cell lysate, small-molecule microarray, COS7 lysate, 635/667 nm fluorescence, primary screen (AID 1116). As to conditions: 635 nm fluorescence, higher = more signal.
Chain of Torsin-1A-interacting protein 1 (Homo sapiens) (Q5JTV8 whole entry, looked up): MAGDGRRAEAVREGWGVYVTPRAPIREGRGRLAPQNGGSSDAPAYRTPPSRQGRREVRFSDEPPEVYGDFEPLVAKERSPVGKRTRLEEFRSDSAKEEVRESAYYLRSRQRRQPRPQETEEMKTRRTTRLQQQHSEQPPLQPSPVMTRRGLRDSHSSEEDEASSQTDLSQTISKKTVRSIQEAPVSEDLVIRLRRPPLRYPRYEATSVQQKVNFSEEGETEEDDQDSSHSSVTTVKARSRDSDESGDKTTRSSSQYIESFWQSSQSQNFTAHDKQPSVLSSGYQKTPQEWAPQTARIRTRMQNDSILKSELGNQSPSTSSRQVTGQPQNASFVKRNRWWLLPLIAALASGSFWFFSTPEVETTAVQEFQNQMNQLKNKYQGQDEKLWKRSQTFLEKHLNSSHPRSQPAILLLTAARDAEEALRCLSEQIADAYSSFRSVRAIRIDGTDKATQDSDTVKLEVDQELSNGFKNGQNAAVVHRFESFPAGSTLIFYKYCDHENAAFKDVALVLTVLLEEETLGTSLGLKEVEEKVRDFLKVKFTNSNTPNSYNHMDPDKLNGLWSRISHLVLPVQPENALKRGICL
The target of test [10] is Alpha-bungarotoxin (Bungarus multicinctus) (UniProt P60615). The experiment in a line: compounds binding labelled alpha-BTX control protein – biochemical, small-molecule microarray, Alexa647 label, 635/667 nm fluorescence, artefact control for SMM control protein annotation, profiling panel (AID 1117). As to conditions: alpha-BTX-A647 binding fluorescence, higher = more signal.
Chain of Alpha-bungarotoxin (Bungarus multicinctus) (P60615 whole entry, looked up): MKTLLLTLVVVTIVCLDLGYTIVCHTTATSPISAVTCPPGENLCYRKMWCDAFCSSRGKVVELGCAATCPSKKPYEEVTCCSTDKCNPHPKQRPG

Test [11] addresses Albumin (Bos taurus) (UniProt P02769). The experiment in a line: compounds binding labelled BSA control protein – biochemical, small-molecule microarray, Alexa647 label, 635/667 nm fluorescence, artefact control for SMM control protein annotation, profiling panel (AID 1118).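 Further: score merges 667 nm emission intensity and signal-to-noise per printed compound spot.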 As to conditions: BSA-A647 binding, fluorescence 635 nm, higher = more signal.
The nature of test [12]: probe aXIP binding to arrayed compounds – biochemical, NeuroSMM set, 635/667 nm fluorescence, primary screen (AID 1119).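 Further: probe is the protein aXip251-270 applied at 1 µg/mL to compound-printed slides; binding of probe to printed compounds measured as 667 nm fluorescence plus signal to noise.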 To be noted: small-molecule microarray, higher = more signal, called active from +8 up or from −8 down.
The nature of test [13]: probe aNOTCH3 binding on compound microarray – biochemical, small-molecule microarray, 635/667 nm fluorescence, primary screen (AID 1120).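 Further: probe is a biotin-tagged antibody raised against NOTCH3 rather than NOTCH3 protein; score merges spot fluorescence near 667 nm with spot signal to noise.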 To be noted: higher = more signal.
Test [14] is described as follows: probe aNOTCH2 binding on compound microarray – biochemical, small-molecule microarray, 635/667 nm fluorescence, primary screen (AID 1121).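 Further: score merges feature fluorescence read at 667 nm with its signal to noise.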 To be noted: higher = more signal.
The target of test [15] is Carbonic anhydrase 2 (Homo sapiens) (UniProt P00918). The experiment in a line: compounds binding carbonic anhydrase 2 – biochemical, small-molecule microarray, Alexa647-labelled CAII, profiling panel (AID 1122). As to conditions: CAII-A647 binding fluorescence, higher = more signal.
Test [16] is described as follows: COS7 lysate on small-molecule microarray, probe aHis, 635 nm (AID 1123).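 Further: z-score combines 667nm fluorescence intensity with signal-to-noise per printed compound spot.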 As to conditions: COS7 cell lysate, fluorescence, higher = more signal.
The nature of test [17]: probe aLAP1 signal on lysate-treated microarray – cell lysate, small-molecule microarray, COS7 lysate, primary screen (AID 1124).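 Further: lysate comes from COS7 cells expressing LAP1 and is applied at 0.3 µg/mL; score merges spot fluorescence near 667 nm with signal-to-noise over triplicate slides.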 As to conditions: probe aLAP1, fluorescence, higher = more signal.
Test [18] deals with Sam68 (KHDRBS1). The experiment in a line: compounds binding KHDRBS1 protein – biochemical, small-molecule microarray, 635 nm fluorescence, primary screen (AID 1125).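 Further: score merges 667 nm channel intensity with signal to noise over triplicate slides.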 As to conditions: higher = more signal.
Test [19] relates to Chordin-like protein 2 (CHRDL2). The experiment in a line: compounds binding chordin-like 2 – biochemical, small-molecule microarray, 635 nm fluorescence, primary screen (AID 1126).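 Further: printed compound slides probed with Chrdl2 protein at 4 µg/mL for 1 h at 4 C; score merges 667 nm emission intensity with signal to noise over three replicate slides.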 As to conditions: fluorescence 635 nm, higher = more signal.
Test [20] has as its target Concanavalin-A (Canavalia ensiformis) (UniProt P02866). Put plainly: compounds binding concanavalin A lectin – biochemical, small-molecule microarray, Alexa647 label, 635 nm, artefact control for SMM control protein annotation, primary screen (AID 1127).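 Further: z combines 667 nm emission intensity with signal-to-noise across three replicate slides.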 To be noted: ConA-A647 binding fluorescence, higher = more signal.

The structures appear in SMILES notation. Activity calls are given as the source filed them.

Chain of Concanavalin-A (Canavalia ensiformis) (P02866 whole entry, looked up): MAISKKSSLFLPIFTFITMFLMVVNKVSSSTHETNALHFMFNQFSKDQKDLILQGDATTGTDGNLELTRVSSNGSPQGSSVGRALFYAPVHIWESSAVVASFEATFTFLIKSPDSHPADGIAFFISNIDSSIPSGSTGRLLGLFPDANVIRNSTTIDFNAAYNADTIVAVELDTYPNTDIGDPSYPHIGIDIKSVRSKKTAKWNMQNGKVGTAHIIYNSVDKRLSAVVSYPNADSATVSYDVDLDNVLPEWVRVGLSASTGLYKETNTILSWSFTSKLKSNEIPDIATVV
Chain of Albumin (Bos taurus) (P02769 whole entry, looked up): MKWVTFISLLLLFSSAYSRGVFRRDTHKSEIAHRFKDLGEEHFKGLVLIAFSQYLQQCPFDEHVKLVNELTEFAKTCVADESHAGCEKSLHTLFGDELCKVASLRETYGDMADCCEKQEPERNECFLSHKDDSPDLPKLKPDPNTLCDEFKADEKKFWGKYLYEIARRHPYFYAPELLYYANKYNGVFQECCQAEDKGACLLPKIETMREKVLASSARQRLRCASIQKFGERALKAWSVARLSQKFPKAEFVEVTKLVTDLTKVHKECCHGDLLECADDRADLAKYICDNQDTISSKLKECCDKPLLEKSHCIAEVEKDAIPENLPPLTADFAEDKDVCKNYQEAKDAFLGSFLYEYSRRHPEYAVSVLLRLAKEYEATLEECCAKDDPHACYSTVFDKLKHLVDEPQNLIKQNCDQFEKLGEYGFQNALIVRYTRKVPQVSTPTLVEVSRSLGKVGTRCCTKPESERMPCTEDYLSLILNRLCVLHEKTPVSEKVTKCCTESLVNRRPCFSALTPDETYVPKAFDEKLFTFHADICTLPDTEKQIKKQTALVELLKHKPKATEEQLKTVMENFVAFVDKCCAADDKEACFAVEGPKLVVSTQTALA

Take `C[C@@H]1C=CCC(=O)OC[C@H](C)C(=O)N[C@@H](Cc2ccccc2)C(=O)OC1`: the composite z-score in test [1] is -0.118; in test [3], 0.786; in test [4], -0.273; in test [5], -0.62; in test [6], -0.118; in test [7], -0.414. For the same compound, the composite z-score in [8] was -0.17; in test [9], -0.232; in [10], -0.0092; in test [11], -0.568; in test [13], -0.133; in test [14], -0.0995. In addition, the composite z-score in [15] is -0.187; in test [16], -0.355; in [17], 0.552; in [18], -0.124; in [19], 0.981; in test [20], 0.12. Besides, the z-score in test [2] was 0.962. Further, the composite Z-score in [12] was 0.398 (inactive).
For `CCOC(=O)CCN1C(=O)[C@H]2[C@H]3[C@H](O)[C@H](O)CC(=NOCC=C(C)CCC=C(C)C)[C@@H]3CC[C@H]2C1=O`, the composite z-score was -0.401 in test [1]; 0.631 in test [3]; 0.113 in [4]; -0.672 in test [5]; -0.1 in test [6]; -0.179 in [7]. Also, the composite z-score in [8] was -0.0827; in [9], 0.166; in test [10], -0.0599; in test [11], 0.275; in test [13] it was -0.0043; in test [14], -0.154. For the same compound, the composite z-score in [15] stood at 0.003; in [16], 0.0888; in test [17], 0.0278; in [18], 0.449; in [19] it was 0.434; in [20], 1.01. In test [2], this compound returned a z-score of -0.469. Besides, the composite Z-score in test [12] is -0.754 (inactive).
Take `C#CCCCON=C1C[C@@H](O)[C@@H](O)[C@@H]2[C@@H]3C(=O)N(C4CCCCC4)C(=O)[C@@H]3CC[C@@H]12`: the composite z-score in test [1] is 0.428; in test [3], 0.321; in test [4], -0.346; in [5], -0.342; in test [6], -0.0685; in test [7] it was -0.212. Besides, the composite z-score is -0.494 in [8]; 0.366 in [9]; 0.281 in [10]; 0.42 in test [11]; -0.11 in test [13]; -0.129 in test [14]. The composite z-score in test [15] was 0.621; in test [16], 0.65; in [17], 0.172; in test [18] it was -0.513; in test [19], 0.422; in test [20], 0.335. In test [2], this compound showed a z-score of -0.0098. The composite Z-score in test [12] was 0.0436 (inactive).
On to `C=CC[C@@H]1C=C[C@H](ON=C(C)CCN2CCCCc3nc(C)c(C)cc32)[C@@H](CO)O1`, for which the composite z-score in test [1] was 0.322; in [3] it was 1.25; in [4], -0.937; in [5], -1.72; in test [6] it was -0.0276; in [7], 0.0684. Further, the composite z-score in [8] is -0.444; in [9], 0.533; in [10], -0.102; in [11], 0.0868; in test [13], -0.0304; in test [14], -0.14. Further, the composite z-score in [15] is 0.226; in test [16], 0.588; in test [17] it was 0.155; in test [18], 0.972; in [19], 1.47; in test [20], -0.223. Moreover, in test [2], the z-score was -0.197. Further, the composite Z-score in test [12] was 0.325 (inactive).
As to `O=C1[C@H]2[C@H]3[C@H](O)[C@H](O)CC(=NOC[C@@H](O)COCc4ccco4)[C@@H]3CC[C@H]2C(=O)N1Cc1ccccc1`, the composite z-score in test [1] was 1.48; in [3] it was 1.19; in test [4], -0.754; in test [5] it was -1.55; in [6], -0.152; in test [7], -0.0866. Also, the composite z-score was -0.529 in test [8]; 0.77 in [9]; 0.238 in test [10]; -0.123 in test [11]; 0.121 in test [13]; -0.102 in test [14]. Further, the composite z-score in test [15] was 0.552; in test [16], 0.654; in [17], 0.173; in test [18], 1.3; in test [19] it was 1.4; in [20], -0.193. The compound also showed a z-score in test [2] of -0.114. In addition, the composite Z-score in test [12] is -0.0662 (inactive).
